“And” between values parts separate entries of the source, which are not always exact repeats. Equal entries are not always repeated. Hit rate of the full screen: of about 390,000 compounds, about 820 (0.21%) were called active. About 3% were inconclusive and are not listed. The call rests on the fitted dose curve; in most records, active means well fitted inhibition curve with a large enough effect; inconclusive means small, poorly fitted or top-dose-only effect, or another doubt; inactive means no such curve, though single readings can be large or run the other way. What follows is part of a selection rich in actives, with near analogues and random picks from the rest. Entries that show only a call come without a potency. Where a structure was tested more than once in an assay, its records may differ in their call.
Potency means the concentration at half of the fitted maximal effect.

The target in the assay is Histone acetyltransferase KAT2A (Homo sapiens) (UniProt Q92830). The experiment in a line: qHTS Assay for Inhibitors of GCN5L2. As to conditions: GCN5L2 HAT assay, ThioGlo1 CoA-SH fluorescence; series mostly up to 58.9 µM. Put shortly: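 Fluorescence readout, Ex340nm/Em540nm: ThioGlo1 (50uM final) reacts with free CoA thiol released as 20nM GCN5L2 acetylates H3(1-25) peptide (75uM) using acetyl-CoA (70uM). Compound and enzyme sat 15 min beforehand; 20 min room-temperature reaction.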
Chain of Histone acetyltransferase KAT2A (Homo sapiens) (Q92830 whole entry, looked up): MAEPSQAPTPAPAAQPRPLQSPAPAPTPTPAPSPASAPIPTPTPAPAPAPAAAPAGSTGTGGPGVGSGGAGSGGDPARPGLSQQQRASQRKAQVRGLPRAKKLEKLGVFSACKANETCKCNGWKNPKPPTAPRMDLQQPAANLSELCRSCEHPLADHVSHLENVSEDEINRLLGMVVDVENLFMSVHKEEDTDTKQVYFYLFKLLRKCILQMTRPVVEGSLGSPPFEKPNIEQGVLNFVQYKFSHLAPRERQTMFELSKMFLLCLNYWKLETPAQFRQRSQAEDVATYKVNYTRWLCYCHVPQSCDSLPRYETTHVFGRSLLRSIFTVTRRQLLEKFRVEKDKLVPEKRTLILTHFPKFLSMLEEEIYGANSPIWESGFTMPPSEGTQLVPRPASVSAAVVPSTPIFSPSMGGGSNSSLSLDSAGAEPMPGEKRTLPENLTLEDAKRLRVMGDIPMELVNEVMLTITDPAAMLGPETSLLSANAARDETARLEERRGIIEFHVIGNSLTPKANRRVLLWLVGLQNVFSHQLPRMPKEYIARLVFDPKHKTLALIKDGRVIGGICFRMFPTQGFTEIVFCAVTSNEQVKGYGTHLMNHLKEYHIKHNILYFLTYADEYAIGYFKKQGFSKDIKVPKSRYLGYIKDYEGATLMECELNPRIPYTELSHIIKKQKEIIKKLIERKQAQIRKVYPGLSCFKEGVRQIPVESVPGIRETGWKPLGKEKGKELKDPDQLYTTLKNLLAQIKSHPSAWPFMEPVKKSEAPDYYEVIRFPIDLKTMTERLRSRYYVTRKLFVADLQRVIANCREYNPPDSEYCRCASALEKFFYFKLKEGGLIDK
In general terms: In qHTS, concentration-response curves come from the screen itself.
For the compound `C=C1C(=CC=C2CCC[C@@]3(C)[C@@H]2CC[C@H]3[C@H](C)CCCC(C)C)C[C@@H](O)C[C@@H]1O`, the Potency entry was “inactive”. As for `Cc1ccc(C)c(NC(=O)COC(=O)Cn2c(C)csc2=O)c1`, the Potency result was “inactive”. `O=C(Nc1ccccc1)N[C@H]1C[C@H](C(=O)O)Nc2cc(Cl)cc(Cl)c21`: the Potency result is “inactive”. Take `CC1CC[C@@]23CCC4(C)[C@@]5(C)CCC6C(C)(C)C(O)CC[C@@]6(C)C5C=C[C@@]4(OC2=O)C3C1C` (some centres undefined): the Potency entry is “inactive”. With `C[C@@H]1O[C@@H](OC[C@H]2O[C@@H](Oc3cc(O)c4c(c3)O[C@H](c3ccc(O)c(O)c3)CC4=O)[C@H](O)[C@@H](O)[C@@H]2O)[C@H](O)[C@H](O)[C@H]1O`, the Potency entry was “inactive”.

Take `O=C(c1cc(C(F)(F)F)cc(C(F)(F)F)c1)N1CCC2(CCCN(c3ccccn3)C2)CC1`: the Potency entry is “inactive”. Then `O=c1c(CCc2ccccc2)nc2cncnc2n1C1CC1`, with “inactive”; and `COc1ccc2[nH]cc(CCNc3ncnc4ccc(-c5ccc(C(=O)N(C)C)cc5)cc34)c2c1`, with “inactive”; and `CCCCOC(=O)Cn1c(=O)n(CC(=O)OCCCC)c2cc(C)ccc21`, with 31.6 µM (active). The entry for `CC(C)(O)CCC(O)[C@@](C)(O)C1CC[C@]2(O)C3=CC(=O)C4CC(O)C(O)C[C@]4(C)C3CC[C@]12C` (some centres undefined) is “inactive”.

On to `O=C(O)CCCCC(=O)O`, for which the Potency entry was “inactive”. The entry for `Cc1c(C)n(Cc2ccc(Cl)cc2)c2ccc(C(=O)N3CCN(c4ccccc4F)CC3)cc12` is “inactive”; for `O=c1[nH]c2ccccc2n2c(-c3ccccc3)nnc12` it is 22.4 µM (active). The entry for `Oc1ccc(-c2c(-c3ccccc3)nn3c(C(F)(F)F)cc(C(F)(F)F)nc23)cc1` is “inactive”. With `CC(C)NC(=O)N1CC[C@@]2(CCCN(C(=O)c3ccco3)C2)C1`, the Potency result is “inactive”.

Take `NC(=O)c1sc(-c2ccsc2)cc1N`: the Potency entry was “inactive”.

In the case of `Cc1nc2cnc(N3CCNCC3)nc2n(CCc2ccccc2)c1=O`, the Potency result is “inactive”. Turning to `CC(C)=CCN1CCC2(CCc3ccccc32)CC1`, the Potency result was “inactive”.

Regarding `Cn1cc(-c2nc3cnc(N4CCNCC4)nc3n(CCC#N)c2=O)c2ccccc21`, the Potency result was “inactive”. Take `COc1ccccc1CNC(=O)c1ccc(N(C)S(=O)(=O)c2ccc(C)cc2)cc1`: the Potency result was “inactive”. Consider `Cc1ccccc1-c1ccc(C(=O)O)s1`, for which the Potency entry was “inactive”. In the case of `CC(=O)CC(c1ccccc1)C1C(=O)Oc2ccccc2C1=O` (centres undefined), the Potency result was “inactive”. For the compound `O=C(NCc1ccccn1)c1ccc2nc(-c3ccco3)c(-c3ccco3)nc2c1`, the Potency was 11.2 µM (active). Then `Oc1ccc2c(c1)OCC1c3cc4c(cc3OC21)OCO4` (centres undefined), with “inactive”. Then `COc1cccc(-c2cc(NCCc3c[nH]c4ccc(OC)cc34)ncn2)c1`, with “inactive”.

`CCOC(=O)c1sc(=S)n2c1[nH]c(=O)c1ccc(C(=O)OC)cc12`: the Potency is 35.5 µM (active). The entry for `CCCCCCCCCc1ccc(OCCOCCOCCOCCOCCOCCOCCOCCOCCO)cc1` is “inactive”.

For `CO[C@@]12[C@@H](COC(N)=O)C3=C(C(=O)C(C)=C(N)C3=O)N1C[C@@H]1N[C@@H]12`, the Potency entry was “inactive”. With `CC1C(O)CC2C(C(=O)O)=CO[C@@H](O[C@H]3OC(CO)C(O)C(O)C3O)C21` (some centres undefined), the Potency entry is “inactive”. The entry for `Brc1ccc(C2=NCCC(c3ccccc3)O2)cc1` (centres undefined) is “inactive”; for `CC(O)[C@@H](N)C(=O)O` (some centres undefined) it is “inactive”; for `COc1cc2c(cc1OC)CC(=O)N(CCCN(C)C[C@H]1Cc3cc(OC)c(OC)cc31)CC2` it is “inactive”. Then `COc1ccc(NC(=O)N2CC3(CCN(C(C)=O)CC3)C2)cc1`, with “inactive”; and `COc1ccc(-c2cn3cccnc3n2)cc1`, with 31.6 µM (active); and `COc1ccc(-c2nc3ccc(C(=O)NCc4ccc(C)cc4)cc3nc2-c2ccc(OC)cc2)cc1`, with “inactive”. As for `Cc1ccccc1CSCCNC(=O)c1ccc(Cl)c(S(=O)(=O)N2CCOCC2)c1`, the Potency entry is “inactive”. The entry for `COc1ccc(C(=O)N2CCC3(CCCN(C(c4ccccc4)c4ccccc4)C3)CC2)cc1` is “inactive”. Regarding H-EHIPA-OH, the Potency entry was “inactive”. The entry for `Cc1cnc(CNc2cc(-c3c(C)noc3C)ncn2)cn1` is “inactive”; for `Nc1nc2[nH]c(=O)c(=O)[nH]c2c(=O)[nH]1` it is “inactive”.

With `CC(C)=CCC/C(C)=C/CC/C(C)=C/CC/C(C)=C/CO`, the Potency entry is “inactive”. Consider `O=c1c(-c2cc(F)cc(F)c2)nc2cnc(Oc3ccccc3)nc2n1C[C@H]1CCCO1`, for which the Potency entry was “inactive”. Take `O=C(c1cc(C(F)(F)F)cc(C(F)(F)F)c1)N1CCC[C@@]2(CCN(c3ccccn3)C2)C1`: the Potency entry was “inactive”. The entry for `NCCCNCCCCN(CCCN)/[N+]([O-])=N/O` is “inactive”; for `C=CCOC(=O)C(=C)C` it is “inactive”; for `CCOC(=O)c1sc(NC(=O)CSc2nc(C)cc(C(F)(F)F)n2)c(C#N)c1C` it is “inactive”. With `CC[C@H](C)[C@H](NC(=O)[C@@H](N)CCC(=O)O)C(=O)N[C@@H](CC(C)C)C(=O)N[C@@H](CC(=O)O)C(=O)N[C@H](C(=O)N1CCC[C@H]1C(=O)N[C@@H](CO)C(=O)N[C@H](C(=O)O)[C@@H](C)O)C(C)C`, the Potency entry is “inactive”.

For `Nc1nc2c(ncn2[C@@H]2O[C@H](COP(=O)(O)OP(=O)(O)OP(=O)(O)O)[C@@H](O)C2O)c(=O)[nH]1` (some centres undefined), the Potency entry was “inactive”. Then `Cn1cc(-c2nc3cncnc3n(-c3ccccc3)c2=O)c2ccccc21`, with “inactive”; and `CCCCC/C=C\CC1OC1CCCCCCCC(=O)O` (centres undefined), with “inactive”; and `O=c1c(O)c(-c2ccc(O)cc2)oc2ccccc12`, with “inactive”. The entry for `CCN(c1ccccc1)S(=O)(=O)c1cc(C(=O)NCc2ccccn2)ccc1C` is “inactive”. Then `COc1ccccc1-c1nc(NCc2cccs2)c2ccccc2n1`, with “inactive”. Take `COc1ccccc1CNc1ncnc2ccc(-c3c(C)noc3C)cc12`: the Potency entry was “inactive”. Then `COCCNc1ncnc2ccc(-c3cccnc3)cc12`, with “inactive”; and `CC1=C/C(=N\OS(=O)(=O)c2ccccc2)C=CC1=O`, with 14.1 µM (active); and `C=CC(=O)c1ccc2ccccc2c1`, with “inactive”. Then `Cc1ccc(C)n1C(Cc1ccccc1)C(=O)O` (centres undefined), with 22.4 µM (active).

On to `COC(=O)N1CCC[C@@]2(CCN(C(=O)NC(C)C)C2)C1`, for which the Potency result was “inactive”. In the case of `C[C@@H]1C[C@H]2[C@@H]3C[C@H](F)C4=CC(=O)C=C[C@@]4(C)[C@]3(F)[C@H](O)C[C@]2(C)[C@@]1(O)C(=O)CO`, the Potency result was “inactive”. Then `Cc1cccc(CNc2cc(-c3ccccc3Cl)ncn2)c1`, with “inactive”; and `COc1ccc(CNc2ncncc2-c2ccccc2C)c(OC)c1`, with “inactive”; and `C#CCCCCCCCCCCCCCCCC(=O)O`, with “inactive and 11.2 µM (active)”.

Regarding `COc1ccccc1N1CCN(C[C@@H]2CN3C(=O)N(C)c4ccccc4C3=N2)CC1`, the Potency entry was “inactive”.

The values above are taken from PubChem BioAssay AID504327 (National Center for Advancing Translational Sciences (NCATS), 2011).
